# Measurements from PubChem BioAssay (EPA / NIEHS).
# Inconclusive results are not listed. Some compounds were tested as several samples or in several runs, with calls that do not always agree. The source made the active and inactive calls. The calls were made as follows: active = hit-call score of the fitted dose curve at least 0.9, where 1 is the maximum; inconclusive = response in the unintended direction; inactive = score below 0.9.
# Target: Hepatocyte nuclear factor 4-alpha (Homo sapiens) (UniProt P41235)
# Sequence (P41235 whole entry, looked up): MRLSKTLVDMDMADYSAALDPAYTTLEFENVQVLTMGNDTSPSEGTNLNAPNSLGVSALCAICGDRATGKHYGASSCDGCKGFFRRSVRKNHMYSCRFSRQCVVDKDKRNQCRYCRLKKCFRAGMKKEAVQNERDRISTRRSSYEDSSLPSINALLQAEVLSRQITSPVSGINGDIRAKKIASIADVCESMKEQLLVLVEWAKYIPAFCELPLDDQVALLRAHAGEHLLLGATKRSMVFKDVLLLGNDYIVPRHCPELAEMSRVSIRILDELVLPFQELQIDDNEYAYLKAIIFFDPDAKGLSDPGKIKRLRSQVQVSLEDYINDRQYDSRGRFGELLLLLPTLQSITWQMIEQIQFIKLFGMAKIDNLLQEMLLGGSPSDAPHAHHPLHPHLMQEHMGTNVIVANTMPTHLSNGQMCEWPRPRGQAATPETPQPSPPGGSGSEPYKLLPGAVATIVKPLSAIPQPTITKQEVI
# Experiment: ATG_HNF4a_TRANS: Attagene TRANS-FACTORIAL HepG2 Assay for human Hepatocyte Nuclear Factor 4 alpha (HNF4a) (AID 2282982)
# Settings: HepG2 HNF4a transactivation reporter, mRNA readout
# Method in brief: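 Multiplexed reporter assay: transfected HepG2, 24 h exposure, total RNA → oligo(dT) RT → PCR → 6-FAM extension → HpaI digest → CE fluorescence. DMSO = negative control.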
Structure (SMILES),outcome,AC50
C[C@]12CC[C@@H]3c4ccc(O)cc4C[C@@H](CCCCCCCCCS(=O)CCCC(F)(F)C(F)(F)F)[C@H]3[C@@H]1CC[C@@H]2O (stereo partly drawn),inactive,
CC1(C)C(C=C(Cl)Cl)C1C(=O)OCc1cccc(Oc2ccccc2)c1 (stereo not drawn),inactive,
CCC(C)OC(=O)N1CCCCC1CCO (stereo not drawn),inactive,
CCOC(=O)c1ccc(O)cc1,inactive,
O=C(O)C1(C(=O)Nc2ccc(Cl)cc2Cl)CC1,inactive,
c1ccc(Nc2ccccc2)cc1,inactive,
CC(C)(c1ccc(O)cc1)c1ccc(O)cc1,inactive,
CCCCOC(=O)[C@@H](C)Oc1ccc(Oc2ccc(C(F)(F)F)cn2)cc1,inactive,
COC(=O)c1ccccc1S(=O)(=O)NC(=O)Nc1nc(OC(F)F)cc(OC(F)F)n1,inactive,
COC(=O)c1ccc(CNS(C)(=O)=O)cc1S(=O)(=O)NC(=O)Nc1nc(OC)cc(OC)n1,inactive,
CC(C)CCCCCCc1ccc(O)cc1,inactive,
O=C(O)c1ccccc1,inactive,
CCCN(CCC)c1c([N+](=O)[O-])cc(C(F)(F)F)c(N)c1[N+](=O)[O-],inactive,
N#CSCSc1nc2ccccc2s1,inactive,24.1 µM (active)
CCN(Cc1c(F)cccc1Cl)c1c([N+](=O)[O-])cc(C(F)(F)F)cc1[N+](=O)[O-],inactive,
CCCN(CCC)C(=O)SCC,inactive,
S=C(S)NCCNC(=S)S.[Mn+2].[S-]C([S-])=NCCN=C([S-])[S-].[Zn+2],inactive,
OB(O)O,inactive,
O=C(c1ccc(O)cc1O)c1ccc(O)cc1O,inactive,
CC(=O)S[C@@H]1CC2=CC(=O)CC[C@]2(C)[C@H]2CC[C@@]3(C)[C@@H](CC[C@@]34CCC(=O)O4)[C@H]12,inactive,
CCCCC(CC)CN1C(=O)C2C3C=CC(C3)C2C1=O (stereo not drawn),inactive,
CCCCOC(=O)C(C)Oc1ccc(Oc2ccc(C(F)(F)F)cn2)cc1 (stereo not drawn),inactive,
CCCOC(=O)c1ccc(C(=O)OCCC)nc1,inactive,

# System: not listed separately
# Experiment: ATG_M_06_TRANS: Attagene TRANS-FACTORIAL HepG2 Assay for M06 Transcription Factor (Internal Marker) (AID 2282983);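 as to AC50: potency for rise in reporter mRNA above DMSO baseline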;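 as to outcome: reporter transcript level by RT-PCR then capillary electrophoresis fluorescence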
# Settings: HepG2 Attagene TRANS M06 internal marker reporter
# Method in brief: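 Background-control reporter readout: after 24 h chemical exposure of transiently transfected HepG2 (GAL4-UAS reporter units), mRNA quantified by RT-PCR with fluorescent labeling and capillary electrophoresis. Gain-of-signal fitting against DMSO baseline.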
Structure (SMILES),outcome,AC50
C[C@]12CC[C@@H]3c4ccc(O)cc4C[C@@H](CCCCCCCCCS(=O)CCCC(F)(F)C(F)(F)F)[C@H]3[C@@H]1CC[C@@H]2O (stereo partly drawn),inactive,
CCC(O)=C1C(=O)CC(C(=O)O)CC1=O (stereo not drawn),inactive,
CCOC(=O)c1ccc(O)cc1,inactive,
c1ccc(Nc2ccccc2)cc1,inactive,
CC(C)(c1ccc(O)cc1)c1ccc(O)cc1,inactive,
COC(=O)c1ccc(CNS(C)(=O)=O)cc1S(=O)(=O)NC(=O)Nc1nc(OC)cc(OC)n1,inactive,
CC(C)CCCCCCc1ccc(O)cc1,inactive,50.3 µM (active)
CCOC(=O)NCCOc1ccc(Oc2ccccc2)cc1,inactive,
CCCN(CCC)c1c([N+](=O)[O-])cc(C(F)(F)F)c(N)c1[N+](=O)[O-],inactive,
N#CSCSc1nc2ccccc2s1,inactive,
CCCN(CCC)C(=O)SCC,inactive,
S=C(S)NCCNC(=S)S.[Mn+2].[S-]C([S-])=NCCN=C([S-])[S-].[Zn+2],inactive,
O=C(c1ccc(O)cc1O)c1ccc(O)cc1O,inactive,
CC(=O)S[C@@H]1CC2=CC(=O)CC[C@]2(C)[C@H]2CC[C@@]3(C)[C@@H](CC[C@@]34CCC(=O)O4)[C@H]12,inactive,
C#C[C@]1(O)CC[C@H]2[C@@H]3CCC4=CC(=O)CC[C@@H]4[C@H]3CC[C@@]21CC,inactive,
CCCOC(=O)c1ccc(C(=O)OCCC)nc1,inactive,
O=C(c1ccccc1)C1CCCCC1,inactive,
CCSC(=O)N(CC(C)C)CC(C)C,inactive,
